Screens as filed in PubChem BioAssay.
HP1b chromo inh = HP1-beta chromodomain-methylated histone interaction inhibition; P83916; AlphaScreen HP1-beta / biotin-H3K9me3 peptide binding; Potency, µM (top dose mostly 114 µM), inactives show at the top dose activity change, negative = inhibition, usual class: inhibitors; hit rate 0.56% among 390,000; AID 540317; note: nearly all actives have a fitted effect of over 70% in size
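AlphaScreen: HP1-beta (50 nM) preformed 30 min with biotin-H3(1-18)K9me3 peptide (50 nM) in PBS pH 7.4, 0.01% Tween-20. Compound added for 30 min at RT, then streptavidin donor/nickel chelate acceptor beads (10 ug/mL) for 30 min.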
Sfp inh = blocks B. subtilis Sfp PPTase activity; Q9F4F7; Biochemical Sfp PPTase activity, qHTS; Potency, µM, for inactives: largest response in the series, negative = inhibition, most hits filed as inhibitors; hit rate 3.5% among 310,000; AID 1490;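 note: the enzyme is Sfp with the accession as filed and its product quenches rhodamine fluorescence; 0% = enzyme reaction without inhibitor and -100% = no enzyme wells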
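With Hepes-Na pH 7.6 buffer containing 10 mM MgCl2, Sfp (15 nM) modified BHQ-2-YbbR (12.5 uM) using rhodamine-CoA (5 uM). Two reads 30 minutes apart at 525/598 nm yielded each well's rate.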
PLK1 PBD inh = blocks phosphopeptide binding to human PLK1 polo-box domain; Plk1 PBD binding of FITC phosphopeptide, fluorescence polarization; Potency, µM, for the others: max response, negative = inhibition, most hits filed as inhibitors; hit rate 2.8% among 360,000; P53350; note: series mostly up to about 57 µM; % is set by controls: 0 for no effect and ±100 for the full control effect; nearly all actives have a fitted effect of over 65% in size
Target sequence (P53350 whole entry, looked up, the tested form may be a part): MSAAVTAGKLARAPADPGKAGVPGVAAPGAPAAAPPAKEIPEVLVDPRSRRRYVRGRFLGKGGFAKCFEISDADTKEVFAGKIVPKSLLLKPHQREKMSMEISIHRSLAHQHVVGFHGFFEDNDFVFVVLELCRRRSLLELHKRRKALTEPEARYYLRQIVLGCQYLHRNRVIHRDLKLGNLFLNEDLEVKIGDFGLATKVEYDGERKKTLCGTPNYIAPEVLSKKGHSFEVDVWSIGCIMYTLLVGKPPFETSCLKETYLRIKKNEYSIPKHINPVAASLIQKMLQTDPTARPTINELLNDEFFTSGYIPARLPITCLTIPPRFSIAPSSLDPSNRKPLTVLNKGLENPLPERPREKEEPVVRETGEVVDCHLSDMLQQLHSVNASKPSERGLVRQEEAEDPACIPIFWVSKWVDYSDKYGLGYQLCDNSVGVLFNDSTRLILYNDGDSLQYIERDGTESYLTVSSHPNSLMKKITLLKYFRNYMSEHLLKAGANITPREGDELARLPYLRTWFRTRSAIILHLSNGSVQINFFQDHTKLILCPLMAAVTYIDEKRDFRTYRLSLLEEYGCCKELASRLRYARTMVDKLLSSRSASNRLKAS
BAZ2B block = BAZ2B (human) inhibition; hit rate 4.4% among 360,000; Q9UIF8; AlphaScreen BAZ2B-H3K14Ac peptide displacement; AID 504333; Potency, µM (doses to about 114 µM), without a hit: at the top dose activity change, negative = inhibition, most hits filed as inhibitors; note: % is set by controls: 0 for no effect and ±100 for the full control effect; nearly all actives have a fitted effect of over 60% in size
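Protein-peptide AlphaScreen: BAZ2B 50 nM, b-H3K14Ac 50 nM, 1x PBS pH 7.4 + 0.01% Tween-20. Preincubation 30 min RT; cpd 30 min RT (top 110 uM); beads 20 min RT, light-protected.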
G9a inh = inhibitors of human histone lysine methyltransferase G9a; hit rate 8.8% among 350,000; Potency, µM (titrated, usually from 102 µM), without a hit: top-dose activity, negative = inhibition, actives largely listed as inhibitors; AID 504332; Q96KQ7; G9a H3K9 monomethylation, AlphaScreen, 2 h; note: % is set by controls: 0 for no effect and ±100 for the full control effect; nearly all actives have a fitted effect of over 75% in size
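Methyltransferase reactions run at room temperature for 2 h (20 nM enzyme, 500 nM biotin-H3K9 peptide, 20 uM SAM) after a 15 min compound preincubation; product detected by AlphaScreen beads and anti-H3K9me1 antibody.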
JMJD2A Tudor = JMJD2A Tudor domain (human) inhibition; O75164; AlphaScreen JMJD2A-Tudor / H3K4me3 peptide binding; Potency, µM (top dose mostly 114 µM), inactives show top-dose activity change, negative = inhibition, usual class: inhibitors; hit rate 4.4% among 390,000; AID 504339; note: % is set by controls: 0 for no effect and ±100 for the full control effect; nearly all actives have a fitted effect of over 50% in size
* hit, by the source's call; ? = inconclusive; nt = no result shown; [ ] = dose if it differs, or a comment. The list is not random: actives were taken first. Their share in the collection is about 12%. Calls come from the whole dose curve; as a rule, active = well fitted curve in the direction sought with a large enough effect; inconclusive = small, poorly fitted or top-dose-only effect, or another doubt; inactive = no such curve, though single readings can be large; an effect the other way counts as inactive or inconclusive. Potency is the fitted concentration of half-maximal effect.

SMILES	HP1b chromo inh	Sfp inh	PLK1 PBD inh	BAZ2B block	G9a inh	JMJD2A Tudor
O=C(CN1c2ccccc2Sc2ccccc21)NNC(=S)Nc1ccc(Cl)cc1Cl	13%	11%	-8%	-5%	66%[59 µM]	-23%
S=c1[nH]nc(CN2CCCCC2)n1Cc1ccccc1	21%	15%	-20%	-23%	22µM*	13µM*
O=C(c1ccc(Br)o1)N1CCN(c2ccccn2)CC1	10%	25µM*	-8%	3%	-50%[12.7 µM]	-7%
N#Cc1ccc(C(=O)NCC(c2ccco2)N2CCCC2)cc1 (centres undefined)	38%	19%	-23%	6%	?	19%[11.4 µM]
CC1CN(C(=O)CCNC(=O)c2ccc(Cl)cc2)CC(C)O1 (centres undefined)	34%	5%	0%	-3%	17%	-1%
CSc1nsc(/C=C/Nc2ccc(C(=O)O)cc2)c1C#N	?	-23%	?	40µM*	13µM*	?
CCOc1ccc(/C=N/NC(=O)CN2CCCCC2)cc1OCC	25%	21%	0%	?	-1%	-11%
CCOC(=O)c1ccc(N2C(=O)c3[nH]nc(-c4ccc(OC)cc4)c3C2c2cccc(O)c2)cc1 (centres undefined)	28%	nt	nt	nt	-20%[59 µM]	-29%
O=[N+]([O-])c1cccc(-c2n[nH]c(=S)n2-c2ccccc2)c1	1%	-10%	-14%	-5%	2.2µM*	22µM*
COc1cc(/C=C2\SC(=S)N(C(Cc3ccccc3)C(=O)O)C2=O)ccc1O (centres undefined)	?	?	10%	35µM*	nt	-32%
O=C(OCC(F)(F)F)[C@H](O)[C@@H](O)C(=O)OCC(F)(F)F	nt	-2%	nt	nt	nt	nt
CCCCCC(=O)Nc1cc(S(=O)(=O)O)cc2cc(S(=O)(=O)O)cc(O)c12	1.4µM*	nt	6µM*	nt	nt	1.1µM*
O=C(COc1ccc(F)cc1Cl)Nc1ccc(S(=O)(=O)Nc2nccs2)cc1	5%	nt	-14%	-2%	32µM*	-24%
Cn1cccc1C(=O)N1CCC2(CCN(C(=O)Nc3ccccc3)CC2)CC1	nt	7%	nt	nt	2%[12.7 µM]	nt
O=C(NC(Cc1ccccc1)C(=O)O)/C(=C/c1cccc([N+](=O)[O-])c1)NC(=O)c1ccco1 (centres undefined)	0%	16%	-9%	-1%	5%[59 µM]	-7%
COc1ccccc1C(=O)Nc1nc2ccc(S(=O)(=O)N3CCCC3)cc2s1	26%[57 µM]	nt	nt	4%	8%[59 µM]	3%
O=C(c1cccc([N+](=O)[O-])c1)N1CCN(S(=O)(=O)/C=C/c2ccccc2)CC1	29%	nt	-1%	11%	8.9µM*	-10%
O=C(CCS(=O)(=O)c1ccccc1)N(Cc1cccnc1)c1nc2c(Cl)cccc2s1	45%	nt	nt	2%	-7%[59 µM]	-15%
Cc1cc(O)c(/C=N/Nc2cccc(Cl)c2)c(=O)o1	36%	-15%	-15%	-7%	2.2µM*	-26%[11.4 µM]
Cc1ccccc1/C=N/n1c(-c2ccccn2)n[nH]c1=S	-16%	35µM*	-17%	8.9µM*	0.89µM*	3.2µM*
C[C@H](NC(=O)c1nc[nH]c1C(=O)N[C@@H](Cc1ccccc1)C(=O)OCc1ccccc1)C(=O)OCc1ccccc1	45%	2%	9%	-1%	nt	-26%
CCOc1ccccc1OCCCC(=O)NNC(=O)c1ccc(F)cc1	11%[57 µM]	nt	-3%	nt	nt	-3%
COc1ccc(N2CC(NC(=O)/C=C\c3ccccc3)CC2=O)cc1OC (centres undefined)	27%	nt	nt	0%	10%[59 µM]	0%
CN(C)S(=O)(=O)c1cccc(C(=O)OCC(=O)Nc2ccccc2OC(F)F)c1	?	12%	27µM*	6%	10%	79µM*
CC(NCc1ccccc1)C1COc2ccccc2O1 (centres undefined)	-56%	-9%	3%	?	32µM*	3.2µM*
Cc1c(Br)c([N+](=O)[O-])nn1CC(=O)Nc1nccs1	29%	-2%	-10%	-31%	-7%	-11%
